Measurements as given in ChEMBL document CHEMBL3988442, “University of Dundee, Small-Polar-MMV Screening Library” (2021).
The whole screen tested about 48,000 compounds, of which about 13,000 (27%) showed an effect of 50% or more. The list shows a part of the results.

The compounds below were run on Wolbachia pipientis (assay: Anti-Wolbachia Cell-Based Screen). Conditions: 5 µM.
Format: functional
Set-up: scale not given: in the data most compounds retested in dose-response had high values

| Structure (SMILES) | Percent Effect |
| --- | --- |
| COCC(=O)NCCn1ccc2c(OC)cccc21 | -0.7831% |
| COc1ccc(-c2noc(CN3CCc4cncnc4C3)n2)cc1 | -16.15% |
| CCC1=NN2C(=N)/C(=C\c3cccn3-c3ccc(Br)cc3)C(=O)N=C2S1 | 83.94% |
| Cc1cc2c(=O)n3c(nc2s1)CCN(Cc1ccncc1)CC3 | -12.53% |
| CS(=O)(=O)c1ccc(OCCNCc2cccc(Cl)c2)cc1 | 6.711% |
| COc1ccc(C)cc1NC(=O)c1c(C)cn(C)c1CC(=O)O | 106.8% |
| Cn1cc(Cl)c(CN2CCn3nc(C(=O)N4CCCC4)cc3C2)n1 | -5.174% |
| O=C1NCCCCC1NC(=O)N1CCCc2ccccc21 (configuration not stated) | 0.9845% |
| Cc1nc(CCCN2CCOCC2)n(Cc2ccc(F)cc2)n1 | -6.384% |
| O=C(c1cncs1)N1CCOCC(Cc2ccncn2)C1 (configuration not stated) | 102.2% |
| CC(=O)NC1CCCN(C(=O)CNc2cc(Cl)cc(Cl)c2)C1 (configuration not stated) | -7.422% |
| CC(=O)N[C@@H]1CN(C(=O)c2cc(C)oc2C)C[C@H]1c1ccc(C)o1 | -1.342% |
| COc1cccc(F)c1C(C)NC(=O)NCc1cc(C(C)C)no1 (configuration not stated) | -6.055% |
| Cc1cccc(CNC2CCCc3c2cnn3C)c1.Cl (configuration not stated) | 0.5584% |
| O=C(O)c1cc(S(=O)(=O)N2CCOc3ccccc32)ccc1F | 8.076% |
| COc1ccc(CN(C)C2CCN(C(=O)C(C)C)CC2)c2cccnc12 | -16.31% |
| COc1cccc(-c2noc(C3CCN(Cc4ccccc4F)C3)n2)c1.Cl (configuration not stated) | 108.2% |
| Cc1cccc(-n2nc(CC(C)C)nc2CCC(=O)N(C)C)c1 | 1.155% |
| CCN1CCC2(CC1)CC(NC(=O)c1ccnnc1)c1ccccc12.O=C(O)C(F)(F)F (configuration not stated) | -6.669% |
| Cc1n[nH]c(-c2ccc(NC(=O)C(C)N3CCN(C)CC3)cc2)n1 (configuration not stated) | 0.753% |
| Cc1cccnc1NC(=O)NC(C)Cn1cccn1 (configuration not stated) | 2.456% |
| CN1CCC(c2nnc3n2CCN(S(=O)(=O)c2ccccc2Cl)C3)CC1 | 149.5% |

| Structure (SMILES) | Percent Effect |
| --- | --- |
| CN1CCC2(CC1)Cc1ccccc1CN(C(=O)CN)C2 | 99.69% |
| Cc1ccc(NC(=O)CC2Cn3ncnc3NC2=O)cc1C (configuration not stated) | 101.1% |
| Cc1nc(NC(=O)OC(C)(C)C)sc1C(N)=O | 1.161% |
| Cc1nc(COC(=O)c2cccnc2C)no1 | 111.5% |
| CC1=C(C#N)C(=O)NC(=O)/C1=C\c1c(C)nn(-c2ccccc2)c1O | 95.98% |
| CCOc1ncnc2c1CCN(C(=O)c1ccncc1F)CC2.O=C(O)C(F)(F)F | -6.025% |
| COc1ccccc1N(C)Cc1nc2c(cnn2C)c(=O)[nH]1 | -7.278% |
| CCc1c(C(=O)N2CCNC(=O)C2)cnn1C(C)(C)C | 104.8% |
| Cc1nc(CN2CCc3cncnc3C2)oc1C | -4.156% |
| O=C1CC(NS(=O)(=O)N2CCOCC2)CN1Cc1ccccc1 (configuration not stated) | 1.886% |
| COCc1ccccc1C(=O)OCc1noc(C)n1 | 97.59% |
| CCOCCC(=O)NCCNc1nccc(C(F)(F)F)n1 | -1.225% |
| O=C(NC1CCCc2nc(N3CCCCC3)ncc21)C1CCCC1 (configuration not stated) | 90.75% |
| Nc1cc(CCCNC(=O)NC2CC2)nn1-c1ccccc1 | -28.53% |
| CCN1CCn2c(C)cnc2C12CCN(C(=O)c1ccc(Cl)cc1)CC2.O=C(O)C(F)(F)F | -23.96% |
| COC(=O)C(NC(=O)c1cc(C)ccc1C)c1cccnc1 (configuration not stated) | -6.12% |
| COCCN1CCCn2c(nc(CNS(C)(=O)=O)cc2=O)C1.O=C(O)C(F)(F)F | 96.89% |
| COCCN(Cc1ccccc1)Cc1csc(-c2ncccn2)n1 | 9.824% |
| CN(C)C(=O)c1ccn(-c2ccc3ccccn23)n1 | 2.89% |
| Cc1noc(C(C)N2CCN(CCC(=O)N3CCOCC3)CC2)n1 (configuration not stated) | 136% |
| Cc1nnc(CN(Cc2ccccc2Br)C2CC2)o1 | -0.8138% |
| COc1nc(C)c(C(=O)N(C)Cc2nc(-c3ccccn3)no2)s1 | 6.707% |

| Structure (SMILES) | Percent Effect |
| --- | --- |
| CS(=O)(=O)Cc1ccc(NC(=O)c2cccnc2)cc1F | 11.8% |
| CC(SCCC(=O)NC(N)=O)c1ccc(F)cc1F (configuration not stated) | -2.178% |
| COc1cc2nc(C)sc2cc1NC(=O)C(C)NC(N)=O (configuration not stated) | -2.888% |
| c1ccc(OCCN2CCCC(c3noc(C4CC4)n3)C2)cc1 (configuration not stated) | -2.8% |
| Cc1nc(N2CCN(C)CC2)ncc1C(=O)N1CCC(O)(CO)CC1 | -3.993% |
| CN(C)Cc1cn(CC2CCCN(c3nccc4occc34)C2)nn1 (configuration not stated) | -7.203% |
| CCc1sc(-c2nnc(CNC(C)Cn3cc(C)cn3)o2)cc1C (configuration not stated) | -3.595% |
| O=C(CC1CCCO1)NCc1ccccc1Cn1cncn1 (configuration not stated) | 0.9316% |
| O=C(c1cccnc1)N1CCCC(c2ccnc3nccn23)C1 (configuration not stated) | 79.76% |
| CCN1CCN(CC(O)c2cc(Cl)ccc2Cl)CC1 (configuration not stated) | -3.784% |
| CCn1c(N)nc2cc(C(=O)N3Cc4ccccc4C3)cnc21 | -3.386% |
| CN(C)c1cc(CNC(=O)Nc2nnc(C3CC3)s2)ccn1 | 137.2% |
| O=C(NC1CC(=O)N(C2Cc3ccccc3C2)C1)c1ccoc1 (configuration not stated) | -3.995% |
| COc1cccc(C2CCN2C(=O)c2cc(C(C)C)on2)c1 (configuration not stated) | 21.92% |
| CC(=O)N1Cc2nccn2CC(CNC(=O)c2cccnc2)C1.O=C(O)C(F)(F)F (configuration not stated) | -4.633% |
| N#Cc1cc(F)ccc1NCC1CCN(S(=O)(=O)C(F)F)CC1 | -12.01% |
| Cc1cccc(CN2C(=O)CCC23CCN(c2ccccn2)CC3)n1.O=C(O)C(F)(F)F.O=C(O)C(F)(F)F | 98.24% |
| Cn1ncc2c(NCCn3cccc3)nc(C3CCCC3)nc21 | 12.23% |
| COCC1CN(C(=O)COc2ccc(C)cc2)Cc2cn(C)nc21.O=C(O)C(F)(F)F (configuration not stated) | -4.21% |
| COc1c(C2CCCN2c2ncnc3c2cnn3C)c(C)nn1C (configuration not stated) | -11.95% |
| CC1CCN(CC(O)CNc2ccc(Cl)cn2)CC1 (configuration not stated) | 15.58% |
| CCc1n[nH]c(C(=O)NCCn2ccc(C)n2)c1C | 161.5% |

| Structure (SMILES) | Percent Effect |
| --- | --- |
| Cc1nn(C)c(N(C)C)c1CNCc1ccc(N(C)C)nc1 | 0.9542% |
| CN(C)C(=O)N1C[C@@H]2CC[C@H](C1)N(Cc1nnc(C3CC3)o1)C2 | 98.65% |
| CC(C)N1CCC(C(=O)N2CCC(c3ccc(F)cc3)C2)CC1 (configuration not stated) | 11.91% |
| CC(C)c1cc(COCCC(=O)O)no1 | 121.8% |
| c1cnn(C2CN(Cc3nc(-c4ccsc4)no3)C2)c1 | -8.892% |
| CN(C)C(=O)CN1CCOCC2(CCN(CC3CCOCC3)CC2)C1.O=C(O)C(F)(F)F.O=C(O)C(F)(F)F | 8.025% |
| O=C(NC(Cc1ccsc1)c1nccs1)C1CC1 (configuration not stated) | 111.3% |
| COCCN1CCO[C@@H]2CN(Cc3cc(OC)cc(OC)c3)C[C@@H]2C1.O=C(O)C(F)(F)F.O=C(O)C(F)(F)F | 4.168% |
| Cc1ccc(C)c2c(O)cc(CNCc3ccc(S(N)(=O)=O)cc3)nc12 | -3.225% |
| CCCn1nnnc1CN(c1ccc(N2CCOCC2)cc1)C(C)C | -9.048% |
| CC(=O)N1CCOCC2(CCN(Cc3ccc(C)s3)CC2)C1.O=C(O)C(F)(F)F | -6.944% |
| O=C(NCc1ccc(C(=O)N2CCCC2)cc1)c1cn2c(n1)CNCC2 | -4.939% |
| Cc1ccc(NS(=O)(=O)c2c[nH]c3ncccc23)nc1 | 17.74% |
| Cc1ccc(CN2CCCC3(CCCCN3S(C)(=O)=O)C2)s1.O=C(O)C(F)(F)F (configuration not stated) | -28.3% |
| COc1ccc(C2CC(=O)Oc3cc(C)[nH]c(=O)c32)cc1 (configuration not stated) | 5.191% |
| COCCN1C[C@@H]2CCCO[C@@H]2[C@H](NC(=O)c2cnccn2)C1.O=C(O)C(F)(F)F | -16.42% |
| COCCCN1CC2(CCN(C(=O)c3ncc(F)cc3F)CC2)CC1=O | 74.04% |
| CC(=O)c1cccc(NC(=O)CN2CCCC(C3OCCO3)C2)c1 (configuration not stated) | 1.142% |
| CS(=O)(=O)CCCNC1(c2ccc(Br)cc2)CCC1 | 1.327% |
| CN1C(=O)CC(C(=O)O)C12CCN(Cc1ccc(F)cc1Cl)CC2 (configuration not stated) | 0.7528% |
| CCCc1nc(C)cc(N2CCC3(CCC(=O)N(CCCO)C3)CC2)n1 | 11.58% |
| CN1CCN(C(=O)[C@H]2C[C@H]3[C@H](CCN3Cc3nccs3)O2)CC1 | 108.2% |

| Structure (SMILES) | Percent Effect |
| --- | --- |
| Cc1ccc(OCCCC(=O)NC(C)c2ccc(S(N)(=O)=O)cc2)cc1 (configuration not stated) | 31.07% |
| Cc1nc(C(=O)N2CCc3c(nc(-c4ccncc4)[nH]c3=O)C2)cs1 | -11.53% |
| COCc1nc(C(=O)N2CCCC2c2noc(C(C)C)n2)cs1 (configuration not stated) | -1.506% |
| CN1CCN(Cc2ccncc2)C(=O)C12CCN(Cc1ccsc1)CC2.O=C(O)C(F)(F)F.O=C(O)C(F)(F)F.O=C(O)C(F)(F)F | 58.8% |
| CSC(C)C(=O)NS(=O)(=O)CCc1ccccc1 (configuration not stated) | -7.68% |
| CNC(=O)CN(C)C(=O)Cc1csc(C(C)C)n1 | -0.57% |
| CCN1CCNC(=O)C12CCN(C(=O)Cc1ccsc1)CC2 | 113.3% |
| CC(C)CC(C)NCc1cccnc1N1CCN(c2ccccn2)CC1 (configuration not stated) | -4.161% |
| Cc1c(Cl)cccc1NC(=O)CCNc1ccc(C#N)cn1 | 0.2076% |
| O=C(NCCC1=CCCCC1)NCc1nnc2n1CCC2 | 7.36% |
| CCC(C)NC(=O)CCNC(=O)c1c[nH]cc1-c1cccc(OC)c1 (configuration not stated) | -21.59% |
| O=C(O)C(F)(F)F.O=C(O)C(F)(F)F.c1cc(CN2CCCC3(COCCN(Cc4c[nH]nn4)C3)C2)cs1 (configuration not stated) | -3.228% |
| CC(C)CC(C)NCc1cccnc1N1CCOCC1 (configuration not stated) | 1.673% |
| CN(C)C(=O)[C@@H]1C[C@@H]2CCN(Cc3ccc4c(c3)OCO4)C[C@@H]2O1.O=C(O)C(F)(F)F | -14.9% |
| Cc1ccoc1C(=O)N1CC(C(=O)N2CCOCC2)C2(CCOCC2)C1 (configuration not stated) | -39.43% |
| Cc1c(S(=O)(=O)N2CCCC2c2nnc(-c3ccsc3)o2)cnn1C (configuration not stated) | 130.9% |
| COc1cc(C(=O)N(C)C(C)Cc2cc(C)ccn2)ccn1 (configuration not stated) | -2.709% |
| Cc1cc(-c2cnn(CCNC(=O)c3cc[nH]n3)c2C2CC2)on1 | 115.4% |
| Cc1nn(C)cc1Cn1cc(Cl)c(N)n1 | -32.62% |
